Screening results deposited in PubChem by National Center for Advancing Translational Sciences (NCATS).
Cycloheximide cs = affects cycloheximide protein synthesis inhibition readout, counter-screen | cell reporter, cycloheximide protein synthesis inhibition counterscreen | max response, % | 12% of 300,000 active; in the data active = max response mostly above about 13%, no sharp cut-off; inactive = mostly below about 14%; also: read at 38.3 µM for the half of the compounds with a filed dose
Pf growth 96h = P. falciparum growth inhibition at 96 hours. P. falciparum luciferase reporter growth, 96 h. Potency, µM (highest dose often 28.7 µM), most hits filed as inhibitors. 6.9% of 320,000 active. AID 504834
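Parasite growth measured via integrated firefly luciferase reporter in P. falciparum. Infected erythrocytes at 2% hematocrit, 0.05% parasitemia final were treated 96 hours at 37 C under 5% CO2, and luminescence was read.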
Pf growth 48h = inhibits P. falciparum growth in the first generation, 48 h. AID 504832. Potency, µM (titrated, usually from 28.7 µM), usual class: inhibitors. P. falciparum luciferase growth in erythrocytes, 48 h. 5.9% of 310,000 active
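First compound was added to culture medium, then infected red cells at 0.1% parasitemia and 2% hematocrit (final). After incubation at 37 C under 5% CO2, luciferase detection reagent was dispensed and light output recorded.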
Shiga inhibitor = Shiga toxin inhibition. Vero cells, Shiga toxin protein synthesis inhibition reporter. inhibition, % at 38.7 µM. 9.2% of 290,000 active; in the data active = inhibition mostly above about 28%, no sharp cut-off; inactive = mostly below about 43%
NS1 inh = blocks influenza NS1 protein function; AID 2326; 0.4% of 270,000 active; Potency, µM (doses to about 46.1 µM); calls by dose curve; also: actives are rising curves; nearly all actives have a fitted effect of over 50% in size
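OD600 was taken as the measure of yeast growth restored by compound in an NS1-expressing S. cerevisiae strain. Cells had been washed out of glucose medium and diluted 1:100 into galactose -URA medium, pH 6.0.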
SARS PLP yeast = blocks SARS-CoV papain-like protease in a yeast assay; S. cerevisiae expressing SARS-CoV PLpro, growth rescue; Potency, µM (titrated, usually from 32.9 µM), actives largely listed as activators; 0.19% of 330,000 active; calls by dose curve; also: nearly all actives have a fitted effect of over 55% in size
Large screens that a line does not name were inactive. Compounds with a hit are over-represented: about 21% of the library has one in this group of screens. Unless noted, calls follow the shape of the dose curve; as a rule, active = well fitted inhibition curve with a large enough effect; inconclusive = small, poorly fitted or top-dose-only effect, or another doubt; inactive = no such curve, though single readings can be large or run the other way.

CC(=O)c1cccc(NC(=S)N2CCc3ccccc32)c1	Cycloheximide cs 63, Shiga inhibitor 157
O=C1c2ccccc2C(=O)c2c1oc(C(F)(F)F)c2C(=O)c1ccccc1	Cycloheximide cs 24, Pf growth 96h 0.13µM, Pf growth 48h inconclusive, NS1 inh inconclusive
Cn1c(CC(=O)c2ccc(Br)cc2)[n+](C)c2ccccc21	Pf growth 96h 0.74µM, Pf growth 48h 13µM (no result: NS1 inh)
O=C(c1ccco1)N1CCN(Cc2cccc3ccccc23)CC1	Pf growth 48h inconclusive
CC(C)NC(=O)NC(=O)CSc1ccc(S(=O)(=O)N2CCCC2)cn1	none (no result: Cycloheximide cs, Shiga inhibitor, NS1 inh)
CC1CC(C)CN(C(=O)c2cc(-c3ccncc3)nc3ccccc23)C1 (stereo not given)	Pf growth 96h inconclusive, Pf growth 48h 9.3µM (no result: Cycloheximide cs, Shiga inhibitor, NS1 inh)
O=C(c1cc2c(s1)CCCC2)N1CCN(S(=O)(=O)c2ccccc2C(F)(F)F)CC1	Pf growth 96h 11.7µM, Pf growth 48h inconclusive
CC(=O)c1cccc(S(=O)(=O)NCC(c2ccco2)N2CCCCC2)c1 (stereo not given)	none
COc1ccc(S(=O)(=O)NCc2csc(C)n2)cc1	none
Cc1ccc2nc(NC3=NC(CC(=O)O)C(=O)N3)nc(C)c2c1 (stereo not given)	none
Cc1cc2nsnc2c(S(=O)(=O)N2CCN(C)CC2)c1C	none
CCC(C)(C)NC(=O)CN(C(=O)CNS(=O)(=O)c1ccc(F)cc1)c1ccc2c(c1)OCCO2	none
Cc1ccc(CN(C(=O)c2csnn2)C(C(=O)NC2CCCC2)c2ccc(C)o2)cc1 (stereo not given)	Pf growth 48h 15µM
CCCc1nc2ccccc2c(C(=O)OCC(=O)N2CCc3ccccc32)c1CC	Pf growth 96h 8.3µM, Pf growth 48h inconclusive
Cc1cc(C)cc(C(=O)n2cnnc2N)c1	none (no result: Pf growth 96h)
O=C(Cc1ccccc1)NCc1ccc2c(c1)OCO2	Cycloheximide cs 59, Pf growth 96h 10µM, Shiga inhibitor 118 (no result: Pf growth 48h)
O=C(Nc1ccccc1)Nc1nnc(/C=C/c2ccccc2Cl)s1	none
CCOc1ccccc1N(CC(=O)Nc1ccccc1F)S(=O)(=O)c1ccccc1	Pf growth 96h inconclusive, Pf growth 48h 10.4µM
COc1ccc(/C=N/NC(=O)CCn2nnc3ccccc32)cc1	Cycloheximide cs 20.3, Shiga inhibitor 53.3
O=[N+]([O-])c1cc(S(=O)(=O)N2CCCC2)ccc1OCCOc1ccccc1	Pf growth 96h inconclusive (no result: Cycloheximide cs, Shiga inhibitor, NS1 inh)
Cc1cc(-c2cn3ccccc3n2)c(C)n1-c1ccccc1	Cycloheximide cs 48.1, Pf growth 96h inconclusive, Shiga inhibitor 64.3 (no result: NS1 inh)
COc1ccccc1CNC(=O)CSc1ccc(-c2ccncc2)nn1	none (no result: NS1 inh)
CSc1ncc(Cl)c(C(=O)Nc2ccccc2Cl)n1	none
O=C(CCN1CCc2ccccc2C1)c1ccc2c(c1)OCCO2	Cycloheximide cs 51.1, Pf growth 96h inconclusive, Shiga inhibitor 94.7
CCN1CCN(Cc2ccc(NC(=O)c3ccc(C)c(NC(=O)c4c[nH]c5cc(C(F)(F)F)ccc5c4=O)c3)cc2C(F)(F)F)CC1	Pf growth 96h 0.52µM, Pf growth 48h 0.59µM, NS1 inh inconclusive
C/C(=N\NC(=O)c1cccc(Br)c1)c1cccc(NC(=O)c2ccc(C)o2)c1	Cycloheximide cs 28, Shiga inhibitor 42
COc1ccc(OCc2cc(C(=O)NC(C)c3cnn(C)c3)no2)c(Cl)c1 (stereo not given)	Cycloheximide cs 38, Shiga inhibitor 47
C[C@]12CCC(=O)C=C1CC[C@@H]1[C@@H]2[C@@H](O)C[C@@]2(C)[C@H]1CC[C@]2(O)C(=O)COP(=O)(O)O	Pf growth 96h 7.6µM (no result: Cycloheximide cs, Shiga inhibitor, NS1 inh, SARS PLP yeast)
O=C(N/N=C/c1c(O)ccc2ccccc12)c1[nH]ncc1Br	Cycloheximide cs 44, Pf growth 96h 12µM, Pf growth 48h 12µM, Shiga inhibitor 82, SARS PLP yeast inconclusive
CCC1CCCCN1CCCNC(=O)C1CCN(Cc2nc(-c3ccc(Cl)cc3)oc2C)CC1 (stereo not given)	Pf growth 48h 5.2µM
COc1cc(SC)ccc1C(=O)OCC(=O)NC1CCCC1	Cycloheximide cs 54, Shiga inhibitor 113
COc1ccc(N2CC(=O)N(c3ccccc3)C2=S)cc1	Cycloheximide cs 27, Pf growth 96h inconclusive
CC(C)C[C@H](NC(=O)C1OC1C(=O)O)C(=O)NCCCCN=C(N)N (stereo not given in full)	none (no result: Cycloheximide cs, Pf growth 96h, Pf growth 48h, Shiga inhibitor, SARS PLP yeast)
COc1ccc(CNC(=O)Nc2ccc3c(c2)N(C)C(=O)CS3)cc1	none (no result: NS1 inh)
N/C(=N\OC(=O)Cc1ccccc1[N+](=O)[O-])c1ccccn1	Cycloheximide cs 49, Pf growth 96h inconclusive, Shiga inhibitor 139
Cc1ccc(C2CC(=O)Oc3ccc(C(C)(C)C)cc32)cc1 (stereo not given)	none (no result: Pf growth 96h, Pf growth 48h, NS1 inh, SARS PLP yeast)
O=C(c1ccc(COc2ccccc2Br)cc1)N1CCCCCC1	Cycloheximide cs 31, Pf growth 48h inconclusive, Shiga inhibitor 60
Cc1ccccc1NC(=O)C(=Cc1ccc(C(=O)O)cc1)C(=O)Nc1ccccc1C	Pf growth 96h inconclusive, Pf growth 48h 3.7µM
CC1=NCCc2c1[nH]c1ccccc21	none
CCN(CC)C(=O)CN1C(=O)c2cccc3cccc1c23	Pf growth 48h inconclusive, NS1 inh inconclusive
COc1ccc(/C=C(\NC(=O)c2ccccc2)C(=O)N2CCC(C)CC2)cc1	Pf growth 48h 13.1µM (no result: Cycloheximide cs, Shiga inhibitor, NS1 inh)
C/C(=N\NC(=O)C1(C)CC1(Br)Br)c1ccc(NC(=O)c2ccc(C)o2)cc1 (stereo not given)	Cycloheximide cs 23.8, Pf growth 96h 9.28µM, Pf growth 48h inconclusive, Shiga inhibitor 53.8
NC(=O)c1sc2nc3c(c(-c4ccco4)c2c1N)CCC3	none
CN(C)c1cccc(C(=O)OCC(=O)NCc2ccco2)c1	Cycloheximide cs 19
Cc1ccccc1-c1cc(C(=O)N/N=C/c2cccnc2)c2ccccc2n1	Pf growth 48h 10µM
CC(NC(=O)c1ccccc1OC(F)F)c1ccc(-n2ccnc2)cc1 (stereo not given)	Pf growth 96h 12µM, Pf growth 48h inconclusive
CC(=O)NC12CC3CC(C1)CC(C(=O)OCC(=O)c1cc(C)n(C)c1C)(C3)C2	none (no result: Cycloheximide cs, Pf growth 96h, Pf growth 48h, Shiga inhibitor, NS1 inh)
O=C(COC(=O)c1ccccc1)Nc1ncc([N+](=O)[O-])s1	none (no result: Cycloheximide cs, Pf growth 96h, Pf growth 48h, Shiga inhibitor, NS1 inh)
Cc1oc(C)c(S(=O)(=O)NCc2cccs2)c1C(=O)O	none
C/C(=N/N=C(\C)c1ccccc1O)c1ccccc1O	Cycloheximide cs 24, Shiga inhibitor 38
CC(=O)Nc1ccc(NC(=O)Cn2cnc3c(cnn3C(C)(C)C)c2=O)cc1	none
CC(=O)c1ccc(NC(=O)c2cc(C)nc3ccccc23)cc1	Cycloheximide cs 28.1, Pf growth 96h inconclusive
CC(C)c1ccc(N(CC(=O)NC(C)(C)C)C(=O)CCC(=O)Nc2nccs2)cc1	Pf growth 96h inconclusive, NS1 inh inconclusive
CCOc1nc(N=C(N)N)nc2c(C)cccc12	Pf growth 96h 0.586µM, Pf growth 48h 8.28µM
CC1(C(=O)NCC2CC2)C=CC2(CCCCC2)N1C(=O)c1ccccc1 (stereo not given)	Cycloheximide cs 66.5, Pf growth 96h inconclusive, Shiga inhibitor 48.6
Cc1c(NC(=O)c2cc(-n3cnnc3)ccc2Cl)cccc1-c1nc2ccccc2o1	Cycloheximide cs 18, Pf growth 96h inconclusive
O=S(=O)(/N=C(/c1ccccc1)N1CCOCC1)c1ccc(F)cc1F	none (no result: Cycloheximide cs, Pf growth 96h, Pf growth 48h, Shiga inhibitor, NS1 inh)
Cc1ccc(CNC(=S)N2CCOCC2)cc1	none (no result: NS1 inh)
CCC1(c2ccccc2)CCC(=O)NC1=O (stereo not given)	Pf growth 96h inconclusive, Pf growth 48h 19µM (no result: NS1 inh, SARS PLP yeast)
